Only some compounds are listed: those with a hit (about 2.2% of all), similar ones and a draw of the others.
APP 5UTR inh – APP translation inhibition | SH-SY5Y APP 5'UTR-luciferase reporter, luminescence | inhibition, % at 2 µM | 190,000 tested, 0.82% active | AID 1285;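 active means inhibition above a set limit, derived from the sample mean plus 3 SD, cut at about 45% in these data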
BaF3 parental – reduces parental Ba/F3 cell viability, JAK2V617F counter-screen; CellTiter-Glo ATP luminescence; inhibition, % at 5.6 µM; 220,000 tested, 1.1% active;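 active means inhibition above a per-campaign cutoff, the mean inhibition of all tested compounds plus 3 SD, cut at about 27% in these data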
KLF5 inhibitor – kruppel-like factor 5 inhibition; 290,000 tested, 0.23% active; DLD-1 KLF5 promoter-luciferase reporter, luminescence; AID 1700; inhibition, % at 5 µM;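 active means inhibition above a per-plate limit of that plate's mean compound inhibition plus 3 SD, cut at about 60% in these data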;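 further: higher means less KLF5 promoter-driven luciferase light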
Ba/F3 V617F tox – loss of viability in JAK2V617F-driven Ba/F3 cells | Ba/F3 EpoR-JAK2V617F viability, ATP luminescence | inhibition, % at 5.6 µM | 220,000 tested, 1.1% active;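 active means inhibition above the campaign mean plus 3 SD over all tested compounds, cut at about 24% in these data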;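 further: cytokine-independent growth of Ba/F3 cells driven by EpoR plus mutant JAK2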
aSyn 5UTR inh – 5' untranslated region of α-synuclein, MLPCN primary screen. alpha-synuclein 5'UTR reporter, inhibitor activity. inhibition, % (tested at 7.5 µM). 300,000 tested, 0.82% active; in the data active means inhibition above about 60%;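 further: H4 neuroglioblastoma cells stably carrying SNCA 5'UTR luciferase fusion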
IEC-6 tox-1 – counter-screen for KLF5 inhibitors: cytotoxicity in IEC-6 cells; IEC-6 cytotoxicity, luminescence viability; inhibition, % at 5 µM; 290,000 tested, 0.78% active
KLF5 inh confirm – KLF5 inhibition, confirmation assay; 610 tested, 79% active; inhibition, % at 4 µM; DLD-1 KLF5 promoter firefly luciferase reporter, luminescence; shares compounds with KLF5 inhibitor;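 active means inhibition above a set limit taken from the earlier primary screen, cut at about 63% in these data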
IEC-6 tox-2 – kills rat IEC-6 cells in KLF5 counter-screen | IEC-6 rat intestinal cells, viability luminescence | 610 tested, 56% active | inhibition, % at 4 µM | AID 1905 | shares compounds with KLF5 inhibitor; in the data active means inhibition above about 23%;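 further: cells exposed to compounds for 48 hours before viability read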
IEC-6 cytotox cf – IEC-6 cytotoxicity, confirmation assay; shares compounds with IEC-6 tox-1; IEC-6 rat intestinal epithelial viability, luminescence; inhibition, % at 5 µM; AID 1907; 1,900 tested, 63% active
Hits are given with their value; . = inactive; / = no result given. Unless noted, no stated cut-off is given here; in the data, active means inhibition above about 22%; inactive means the rest.

SMILES	APP 5UTR inh	BaF3 parental	KLF5 inhibitor	Ba/F3 V617F tox	aSyn 5UTR inh	IEC-6 tox-1	KLF5 inh confirm	IEC-6 tox-2	IEC-6 cytotox cf
Cc1ccccc1OCCc1c(C)[nH]c(=S)[nH]c1=O	92	75	82	73	.	84	78	55	56
Cc1ccc(C(=O)N/N=C/c2c(O)ccc3ccccc23)cn1	/	/	94	/	62	39	85	.	33
CC(C)(C)OC(=O)NCCCC[C@H](NC(=O)c1nc[nH]c1C(=O)N1CCN(C(=O)OC(C)(C)C)CC1)C(=O)OC(C)(C)C	.	.	.	.	.	.	/	/	/
N#CCSc1nnc(Nc2ccccc2)s1	.	.	.	.	.	.	/	/	/
C/C(=N/NC(=O)c1ccccn1)c1ccc(O)cc1	/	.	.	.	.	.	/	/	/
COc1ccc(S(=O)(=O)Nc2ccc(NC(C)=O)cc2)cc1[N+](=O)[O-]	.	.	.	.	/	.	/	/	/
CCN(c1cccc(C)c1)S(=O)(=O)c1ccc(-c2cc(C)no2)s1	/	/	72	/	.	67	.	37	37
COc1cc(-c2noc(C)c2/C=C/c2ccc(OC(C)=O)cc2)cc(OC)c1OC	/	/	71	/	95	91	83	63	60
COC(=O)c1ccc(Oc2cc(C)nc(-n3nc(C)cc3C)n2)cc1	94	66	82	74	65	23	81	.	45
Cc1ccc(-n2nc3c(=O)n(CC(=O)NCCc4cccs4)nc(C)c3c2C)cc1	/	/	.	/	.	.	/	/	/
O=C(Nc1ccccc1)/C(=C/c1ccc(F)cc1)NC(=O)c1ccco1	/	/	.	/	.	.	/	/	/
COc1cccc(N2CCN(C(=O)c3ccc(CS(=O)c4ccccc4Cl)o3)CC2)c1 (stereo not given)	/	/	74	/	110	90	84	62	60
O=C(Sc1cccc2cccnc12)c1ccccc1Br	/	/	62	/	.	102	.	100	99
CCCSc1ccc2nc(NC(=O)OC)[nH]c2c1	92	76	76	78	.	80	.	61	56
Cc1ccc(-c2nnc(SCC(=O)Nc3ccccc3F)o2)cc1	.	.	100	.	92	28	66	.	.
Cc1ccc(C(=O)c2cc([N+](=O)[O-])ccc2N2CCOCC2)c(C)c1	94	84	74	76	98	91	84	70	59
Cc1cccc(N(C)S(=O)(=O)c2ccc(-c3cc(C)no3)s2)c1	/	/	74	/	88	78	74	55	53
C(=N\Nc1nc2ccccc2[nH]1)/c1ccc2ncccc2c1	/	96	62	90	95	95	.	90	85
CCOc1ccc2c(c1)C(C)=CC(C)(C)N2S(=O)(=O)c1ccc(C)cc1	95	77	68	79	103	90	91	55	59
Cc1cccc(N2CCN(C(=O)c3c(-c4ccccc4Cl)noc3C)CC2)c1C	/	/	77	/	.	73	76	56	55
O=C(CNC(=O)c1ccco1)N=Nc1c(O)n(CCc2ccccc2)c2ccccc12	/	68	71	74	.	85	83	72	67
Cc1ccccc1-n1ncc2c1CC(C)(C)CC2NC(=O)CN1CCCC1=O (stereo not given)	/	/	.	/	.	.	/	/	/
COc1ccccc1C(CNC(=O)c1cc(C)nc2ccccc12)N(C)C (stereo not given)	/	/	.	/	.	.	/	/	/
CCn1cc(CN2CCN(Cc3ccccc3)C(CCO)C2)c2ccccc21 (stereo not given)	/	/	.	/	.	.	/	/	/
COc1ccc2c(c1)C(=O)Cc1ccccc1O2	/	/	/	/	.	/	/	/	/
SMILES	APP 5UTR inh	BaF3 parental	KLF5 inhibitor	Ba/F3 V617F tox	aSyn 5UTR inh	IEC-6 tox-1	KLF5 inh confirm	IEC-6 tox-2	IEC-6 cytotox cf
Cc1ccc(CNC(=O)c2ccc(CNS(=O)(=O)c3ccc4c(c3)C(C)(C)C(=O)N4C)cc2)o1	/	/	.	/	.	.	/	/	/
COC(=O)c1ccc(Oc2nc(SC)nc(N(C)C)n2)cc1	/	.	.	.	.	.	/	/	/
CCOC(=O)c1[nH]c(C)c(C(=O)OCC)c1C	.	.	.	.	.	.	/	/	/
COc1cccc(NC(=O)[C@H](NC(=O)[C@@H]2Cc3ccccc3CN2)c2ccccc2)c1	/	/	.	/	.	.	/	/	/
COCCCNc1nnc(Cc2ccc(Cl)cc2)c(=O)[nH]1	/	/	62	/	66	82	80	38	60
Cc1ccc2[nH]c(C(=O)N/N=C/c3ccccc3O)c(C)c2c1	/	/	71	/	.	98	69	.	54
O=C(c1ccc(F)c(S(=O)(=O)N2CCOCC2)c1)N1CCc2ccccc21	/	/	.	/	.	.	/	/	/
COc1ccc2c(c1)sc1nc(-c3ccccc3)cn12	86	69	72	70	105	76	103	70	55
CCCNC1=C(N(C(C)=O)c2cccc(F)c2)C(=O)c2ccccc2C1=O	49	104	96	101	92	65	.	53	41
COCCn1c(=NC(=O)c2ccc(S(=O)(=O)N3CCOCC3)cc2)sc2cc(S(N)(=O)=O)ccc21	/	/	.	/	.	.	/	/	/
CCCC(=O)NC(c1ccc(N(C)C)cc1)c1ccc2cccnc2c1O (stereo not given)	/	/	82	/	.	63	88	76	81
CC1=CC(=C2C(=O)c3ccccc3C2=O)C=C(C)N1C	.	.	.	.	.	.	/	/	/
CN1/C(=C\C(=O)Nc2ccc(Cl)cc2)C(C)(C)c2ccccc21	.	.	.	.	.	.	/	/	/
Cc1ccc(N(C(=O)CNC(=O)c2ccco2)C(C(=O)NC2CCCC2)c2ccncc2)cc1F (stereo not given)	/	/	.	/	.	.	/	/	/
O=C1C(Nc2ccc(O)cc2)=C/C(=N/S(=O)(=O)c2cccs2)c2ccccc21	54	101	67	87	114	102	114	102	103
Cc1cccc(N2CCN(C(=O)c3ccc(CS(=O)(=O)c4ccccc4C)o3)CC2C)c1 (stereo not given)	96	77	89	75	97	76	75	53	48
Nc1cn(C2OC(CO)C(O)C2O)c(=O)[nH]c1=O (stereo not given)	/	/	.	/	.	.	/	/	/
C#CCOc1ccc(C2C3=C(COC3=O)Nc3cc4c(cc32)OCO4)cc1OC (stereo not given)	95	95	79	94	132	95	88	83	84
CCCC(=O)NC(c1ccc(C(C)C)cc1)c1ccc2cccnc2c1O (stereo not given)	/	/	69	/	83	24	84	71	73
Cn1cnc2cc(NCc3ccc(Cl)cc3)ccc21	/	/	.	/	.	.	/	/	/
c1ccc(-n2nnnc2Cc2nnnn2-c2ccccc2)cc1	.	.	.	.	.	.	/	/	/
CC(C)(C)c1ccc(/C=N/Nc2cccc(C(=O)O)c2)cc1	.	.	.	.	.	.	/	/	/
COc1ccc(C(NC(=O)C(C)C)c2ccc3cccnc3c2O)cc1 (stereo not given)	/	54	85	74	79	22	87	52	66

Screening results as filed in PubChem BioAssay.
